This is an account of results in PubChem BioAssay (NCI).

This is part of a sample that, as a whole, favours compounds with a hit. Of some 83,000 tested, about 20% had one in any assay.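 The test compound was applied at a single concentration to cells in 96-well plates for 48 hours, and percent growth was recorded.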 The source made the active and inactive calls. Rule for the calls: active = growth percent below 10; inactive = the rest.

For one experiment, the system named is NCI-H460 lung. Nature of the experiment: NCI-60 one-dose screen, 48 h (100 = growth as untreated, 0 = no growth, -100 = all killed). Particulars: 10 µM unless noted.
For `COc1cc(C2CC(c3ccc(C)cc3)=NN2C=O)ccc1Oc1nc2c(c(=O)n(C)c(=O)n2C)n1C` (stereo not given), the growth is 98.6% (inactive).

With `COc1cc(C2CC(c3ccccc3)=NN2C=O)ccc1Oc1ccnc2cc(Cl)ccc12` (stereo not given), the growth was 73.8% (inactive).

For the compound `NC(N)=N/N=C/c1ccc(Cl)cc1`, the growth was 53.6% (inactive).

Regarding `O=c1c2cc(Cl)ccc2oc2ccc(OCCCCCN3CCCCC3)cc12`, the growth was 10.2% (inactive).

Turning to `COc1cc(Cl)cc(-c2nn(C(=O)NCCN3CCOCC3)cc2-c2ccncc2)c1`, the growth is 56.1% (inactive).

As to `COc1ccc2nc3ccccc3c(NCc3ccc(Cl)cc3)c2c1`, the growth was 12.5% (inactive).

With `CN1C(=O)N(C)C2C1NN=c1s/c(=C\c3ccc(C(F)(F)F)cc3)c(=O)n12` (stereo not given), the growth is 11.7% (inactive).

As to `C=C1C(=O)O[C@H]2[C@H]1CC/C(COC(=O)NCc1cn(C)c3ccccc13)=C\CC[C@@]1(C)O[C@@H]21`, the growth is 5.72% (active).

Turning to `c1csc(-c2cnc3nonc3n2)c1`, the growth is 102% (inactive).

With `Nc1nc(NC2CC2)cc(-c2cccc(Cl)c2Cl)n1`, the growth is 27.6% (inactive).

The subject of the next experiment is NCI-H522 lung. The experiment is described as above. Particulars: 10 µM unless noted.
With `O=C1/C(=C/c2ccccc2)SC(=Nc2ccccc2)N1Nc1ccccc1`, the growth was -5.53% (active).

Regarding `COc1cnc2c(c1)C(=O)c1c-2n(CCCNC(C)C)c(=O)c2cc(Cl)ccc12`, the growth is -79.8% (active).

Turning to `CCSCC1CC(O)(c2ccccc2)C(c2ccccc2)C(c2ccc(F)cc2)O1` (stereo not given), the growth was 10.6% (inactive).

Turning to `CN1C(=O)C(C2=NNC(c3ccccc3C(=O)O)C2)C(=O)N(C)C1=O` (stereo not given), the growth is 83.7% (inactive).

As to `NC(N)=NC1CCCCC1`, the growth is 85.8% (inactive).

`COc1ccc(C(=O)OC2C(OC3C(O)COC(O[C@H]4C[C@H]5[C@@H]6CC=C7C[C@@H](O)CC[C@]7(C)[C@H]6CC[C@]5(C)[C@H]4[C@H](C)C(=O)CCC(C)C)C3OC(C)=O)OCC(O)C2O)cc1` (stereo not given in full): the growth was -65.7% (active).

Regarding `CC(C)(C)c1ccc(OC(=O)Nc2ccccc2)cc1`, the growth is 100% (inactive).

Turning to `CN1C2CCC1/C(=C\c1ccc(F)cc1)C(=O)/C2=C/c1ccc(F)cc1`, the growth is 34.4% (inactive).

For `CCCCOC(=O)c1cc(O)c(O)c(O)c1`, the growth was -1.17% (active).

Take `CCOC(=O)C1OC2(CCCC2)OC1C(=O)OCC` (stereo not given): the growth was 90.5% (inactive).

For the compound `O=C(Nc1cccc(-n2ccc3c(NC(=O)c4ccccc4)nccc32)c1)c1ccc(N2CCOCC2)c(C(F)(F)F)c1`, the growth is -22.8% (active).

For `CCN(CC)CCCC(C)Nc1c(-c2ccccc2)cnc2cc(Cl)ccc12` (stereo not given), the growth is 50.1% (inactive).

Turning to `O=C1C=CN2C(=O)CC=CC2[C@@H]1O` (stereo not given in full), the growth is 113% (inactive).

As for `CC(=O)O[C@@H]1CC2C(C)(C)CCCC2(C)C2=C1C(=O)C(C(C)C)=CC2=O` (stereo not given in full), the growth is -27.1% (active).

For `O=C(Nc1ccc(-n2ccc3c(NC(=O)c4ccccc4)nccc32)cc1)c1ccc(N2CCOCC2)c(C(F)(F)F)c1`, the growth is 29.9% (inactive).

In the case of `COc1cc(/C=C/c2cc(/C=C/c3ccc(O)c(OC)c3)n(C(=O)Nc3ccc(F)c(Cl)c3)n2)ccc1O`, the growth was 10.9% (inactive).

In the case of `COc1cc(OC)c2sc(-c3ccc(-n4cncc4-c4ccc(OC)c(N)c4)cc3)nc2c1`, the growth is 79.9% (inactive).

Consider `COc1ccc(C2=NNC(c3ccc(Oc4nc5c(c(=O)n(C)c(=O)n5C)n4C)c(OC)c3)C2)cc1` (stereo not given), for which the growth was 84.4% (inactive).

With `NS(=O)(=O)c1ccc(CCn2c(SCC(=O)N/N=C/c3cccnc3)nc3ccccc3c2=O)cc1`, the growth was 68.5% (inactive).

Turning to `O=C(NNC(=O)c1cccc(Cl)c1)c1ccccc1`, the growth is 111% (inactive).

As to `N=c1nc(N2CCCCC2)cc(N)n1O`, the growth was 103% (inactive).

`Cc1ccc(C)c(NC(=O)c2sc3c(=O)[nH]cnc3c2C)c1`: the growth was 64.9% (inactive).

Turning to `C=CCOC(=O)C1=C(C)NC2=C(C(=O)CCC2)C1c1ccc(F)cc1` (stereo not given), the growth is 82.4% (inactive).

In the case of `COc1ccc(-c2cnc(-c3ccncc3-c3cccc(OC)c3)o2)cc1`, the growth is -59.9% (active).

As to `O=C(Nc1ccncc1)C(=O)c1cn(S(=O)(=O)c2cccc(Cl)c2F)c2ccccc12`, the growth is 35.2% (inactive).

Take `Cc1ccccc1Nc1n[nH]c(Cc2ccccc2)n1`: the growth is 58% (inactive).

Turning to `Oc1ccccc1-c1nnc(COc2ccc(Cl)cc2Cl)o1`, the growth was 1.97% (active).

With `CS(=O)(=O)c1ccc(C(=O)N/N=C/c2ccccc2O)cc1`, the growth was 15.1% (inactive).

As for `CCCCCCCCCCCCCCCCCC(=O)OCCCCCCCCCCCCC`, the growth was 111% (inactive).

Consider `COc1cc(C2CC(c3ccc(C)cc3)=NN2C=O)ccc1Oc1nc2c(c(=O)n(C)c(=O)n2C)n1C` (stereo not given), for which the growth was 98.3% (inactive).
